# The panel holds about 79,000 compounds, 15% with a hit somewhere; the sample as a whole holds those more often. Unmarked numbers belong to inactive results. Calls of active or inactive are those of the source. Cut-off read from the data, not from the text of the source: active = growth inhibition above about 70%; inactive = the rest.
# Experiment: NCI Yeast Anticancer Drug Screen. Data for the cln2 rad14 strain (AID 165);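 note: 0% = growth equal to vehicle treated cultures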
# Details: S. cerevisiae cln2 rad14 strain, at 5.0 µM (retest, dose inferred, filed as 0.5), stronger effect = higher value
# Procedure, shortened: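 Test compounds were added to cln2 rad14 yeast cultures; inhibition of growth was then determined by comparison with vehicle treatment.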
row,SMILES,growth inhibition
1,C1=NC2c3ccccc3Cc3cccc1c32 (centres undefined),-28%
2,COc1ccc2c(c1)CN([C@@H](C)[C@H]1CC[C@H]3[C@@H]4CC[C@H]5C[C@@H](O)CC[C@]5(C)[C@H]4CC[C@]13C)CO2,95% (active)
3,Cc1c(N)nc(C(CC(N)=O)NCC(N)C(N)=O)nc1C(=O)NC(C(=O)NC(C)C(O)C(C)C(=O)NC(C(=O)NCCc1nc(-c2nc(C(=O)NCCCNCCCc3ccccn3)cs2)cs1)C(C)O)C(OC1OC(CO)C(O)C(O)C1OC1OC(CO)C(O)C(OC(N)=O)C1O)c1cnc[nH]1 (centres undefined),90% (active)
4,COc1cc2c(cc1O)-c1c(cnn1-c1ccccc1)CCC2,-17%
5,CN(C)CC(CN(C)C)C(=O)c1ccc(Oc2ccc(Cl)cc2)cc1,36%
6,N#CCCN(CCC#N)Cc1c(O)c(O)c(CN(CCC#N)CCC#N)c2ccccc12,0%
7,Cc1cc2c(c([N+](=O)[O-])c1C)C(=O)C(Br)=C(N)C2=O,45%
8,O=C(O)CSC(=S)N1CCCC1,2%
9,CNC1=C2NC(=O)/C(C)=C\C=C\C(C)C(O)C(C)C(O)C(C)C(OC(C)=O)C(C)C(OC)/C=C/OC3(C)Oc4c(C)c(O)c(c(c4C3=O)C1=O)C2=O (centres undefined),-4%
10,O=c1c(Cl)nsnc1Cl,99% (active)
11,CC(NC(=O)OCc1ccccc1)C(=O)NNc1ccccc1Cl (centres undefined),29%
12,O=C(OCc1ccccc1CN1CCOCC1)c1cccc(Br)c1,-5%
13,OC(COc1ccc(Cl)cc1)COc1ccc(Cl)cc1,-19%
14,Cc1c(-c2ccc(C(=N)N)cc2)oc(-c2ccc(C(=N)N)cc2)c1C,80% (active)
15,COC(=O)[C@@]12OC[C@]34[C@H]([C@@H](O)[C@@H]1O)[C@@]1(C)CC(=O)C(O)=C(C)[C@@H]1C[C@H]3OC(=O)[C@H](OC(=O)C(Cc1ccccc1)NC(=O)OC(C)(C)C)[C@@H]24 (some centres undefined),33%
16,CCCCCCCCCCCCCCCC(=O)NCC[N+](C)(CC)CC,1%
17,Oc1ccc(CCCCCc2ccc(O)cc2)cc1,1%
18,NN(Cc1ccccc1)c1ccccc1,43%
19,CCOC(=O)c1[nH]cc(C)c1-c1ccc2c(-c3ccccc3)nc3ccccc3n12,12%
20,COC(=O)c1cn(NS(=O)(=O)c2ccc(OC)cc2)cc1C(=O)OC,-1%

row,SMILES,growth inhibition
1,CN(C)c1cc2c(cc1[N+](=O)[O-])-c1ccccc1C2O (centres undefined),-4%
2,CN(C)CCOc1cc2c(c3ccccc13)-c1ccccc1C2O (centres undefined),1%
3,BrC(Br)([P+](c1ccccc1)(c1ccccc1)c1ccccc1)[P+](c1ccccc1)(c1ccccc1)c1ccccc1,4%
4,CCOCCNc1ncnc2c1cnn2C,-5%
5,C[C@H](CCC1=NCCN1)[C@H]1CC[C@H]2[C@@H]3CC[C@@H]4C[C@H](O)CC[C@]4(C)[C@H]3C[C@H](O)[C@]12C,59%
6,CCOC(=O)C1=C(c2ccccc2)N(C)c2ccccc2S1,-1%
7,C(=P(c1ccccc1)(c1ccccc1)c1ccccc1)[P+](c1ccccc1)(c1ccccc1)c1ccccc1.[Br][Cu][Br],98% (active)
8,COc1ccc(N(C)Sc2ccccc2)cc1,9%
9,COc1ccc(Cc2c(-c3ccc(C)cc3)n[nH]c(=O)c2C2C(=O)N(c3ccccc3)N=C2c2ccccc2)cc1 (centres undefined),98% (active)
10,N#CSC#CCCC#CSC#N,99% (active)
11,c1ccc2c(c1)OCC(CNCCNCC1COc3ccccc3O1)O2 (centres undefined),45%
12,CC(C)(C)OC(=O)N[C@H]1CC2(C=C(Cl)C(=O)C(Cl)=C2)OC1=O,13%
13,c1ccc([P+](c2ccccc2)(c2ccccc2)C2CCCC2)cc1,-3%
14,COc1ccc2nc(-c3ccc(Cl)cc3)[nH]c2c1,-8%
15,CC[C@H](CC[C@@H](C)C1CC[C@H]2[C@@H]3CCC4=CC(=O)CC[C@]4(C)[C@H]3CC[C@]12C)C(C)C (some centres undefined),-6%
16,CCOC(=O)N/N=C/c1ccc(N(C)CCC#N)cc1,37%
17,CC(Br)C(=O)c1ccc2cc(Cl)c3ccccc3c2c1 (centres undefined),-4%
18,Cc1ccc(-n2cc(-c3ccc(Cl)cc3)c3c(NN)ncnc32)cc1,-20%
19,O=C1c2ccccc2C(=O)c2c1ccc(C(=O)O)c2-c1ccc2ccccc2c1,13%

# Source: PubChem BioAssay (NCI)
